Experimental data: publication PMC7862700, “An all-to-all approach to the identification of sequence-specific readers for epigenetic DNA modifications on cytosine”

What was measured:
Assay in all cases: DAPPL (digital affinity profiling via proximity ligation, sequencing); 10 mM Tris-HCl pH 7.5, 50 mM NaCl, 1 mM DTT, 4% glycerol, room temperature, 30 min; GST-TFs on glutathione beads, 16-mer random dsDNA library, 0.1% formaldehyde crosslink after washing; high values mean tight binding
Conditions in all cases: protein: recombinant; tags: N-terminal GST; dsDNA, one strand shown
FLI1 = biological target: T1, FLI1 (Homo sapiens, UniProt Q01543 1-452)
T1 sequence: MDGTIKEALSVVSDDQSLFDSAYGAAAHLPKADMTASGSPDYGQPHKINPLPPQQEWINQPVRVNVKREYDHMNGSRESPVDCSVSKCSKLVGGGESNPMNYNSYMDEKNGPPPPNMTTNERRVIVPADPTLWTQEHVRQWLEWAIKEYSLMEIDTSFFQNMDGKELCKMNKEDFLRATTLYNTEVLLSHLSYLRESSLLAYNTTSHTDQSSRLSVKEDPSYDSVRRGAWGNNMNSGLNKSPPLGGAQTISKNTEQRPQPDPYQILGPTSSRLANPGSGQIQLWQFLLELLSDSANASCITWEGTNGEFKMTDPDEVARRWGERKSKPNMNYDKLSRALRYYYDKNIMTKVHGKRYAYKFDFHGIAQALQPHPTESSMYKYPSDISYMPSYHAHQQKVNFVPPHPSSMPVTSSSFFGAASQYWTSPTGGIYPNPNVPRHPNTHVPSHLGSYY
Outline: (§1)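 Human transcription factors carrying a GST fusion were produced in yeast, bound to glutathione beads, tagged with DNA barcodes and pooled together with a tag-only sample. Each pool was held with 200 nmole of a random double-stranded 16-mer DNA library in Tris/NaCl/DTT/glycerol buffer for 30 min at room temperature, then washed, crosslinked in 0.1% formaldehyde, proximity-ligated with BsaI/T4 ligase (1 h, 37 °C), PCR-amplified and sequenced on an Illumina NextSeq500. Binding signal is the read frequency of each hexamer for a given factor divided by its frequency in the tag-only sample.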

ELK1 = biological target: T2, ELK1 (Homo sapiens, UniProt P19419 1-428)
T2 sequence: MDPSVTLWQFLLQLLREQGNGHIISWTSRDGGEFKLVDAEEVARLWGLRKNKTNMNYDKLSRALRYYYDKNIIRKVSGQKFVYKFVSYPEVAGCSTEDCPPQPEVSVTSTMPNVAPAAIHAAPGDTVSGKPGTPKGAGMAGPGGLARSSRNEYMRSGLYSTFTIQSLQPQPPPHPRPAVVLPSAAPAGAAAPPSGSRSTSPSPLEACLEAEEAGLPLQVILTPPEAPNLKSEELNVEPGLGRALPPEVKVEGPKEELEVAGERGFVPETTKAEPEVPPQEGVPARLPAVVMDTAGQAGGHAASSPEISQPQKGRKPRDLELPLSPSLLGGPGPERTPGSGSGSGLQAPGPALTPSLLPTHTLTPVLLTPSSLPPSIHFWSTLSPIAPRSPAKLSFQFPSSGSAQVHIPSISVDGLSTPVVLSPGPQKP
Outline: as §1

ELF1 = ELF1 (Homo sapiens, UniProt P32519 1-619)
Chain of ELF1 (P32519 whole entry): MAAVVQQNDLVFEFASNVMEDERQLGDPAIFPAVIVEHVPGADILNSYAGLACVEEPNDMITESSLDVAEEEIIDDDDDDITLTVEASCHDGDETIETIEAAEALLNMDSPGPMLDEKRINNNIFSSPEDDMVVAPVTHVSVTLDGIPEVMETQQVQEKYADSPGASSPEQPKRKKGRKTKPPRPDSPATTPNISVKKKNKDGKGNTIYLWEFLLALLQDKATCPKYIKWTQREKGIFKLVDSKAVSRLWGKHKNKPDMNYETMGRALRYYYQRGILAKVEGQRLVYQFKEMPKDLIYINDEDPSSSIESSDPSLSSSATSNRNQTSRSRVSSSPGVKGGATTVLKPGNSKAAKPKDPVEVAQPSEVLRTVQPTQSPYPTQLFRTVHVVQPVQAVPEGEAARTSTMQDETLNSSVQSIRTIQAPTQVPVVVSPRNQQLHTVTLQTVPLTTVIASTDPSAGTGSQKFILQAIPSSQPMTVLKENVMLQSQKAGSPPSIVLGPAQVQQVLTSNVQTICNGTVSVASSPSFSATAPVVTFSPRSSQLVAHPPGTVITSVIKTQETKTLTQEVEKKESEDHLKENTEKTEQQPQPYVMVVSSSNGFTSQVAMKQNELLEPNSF
Outline: as §1

EHF = biological target: T3, EHF (Homo sapiens, UniProt Q9NZC4 1-300)
T3 sequence: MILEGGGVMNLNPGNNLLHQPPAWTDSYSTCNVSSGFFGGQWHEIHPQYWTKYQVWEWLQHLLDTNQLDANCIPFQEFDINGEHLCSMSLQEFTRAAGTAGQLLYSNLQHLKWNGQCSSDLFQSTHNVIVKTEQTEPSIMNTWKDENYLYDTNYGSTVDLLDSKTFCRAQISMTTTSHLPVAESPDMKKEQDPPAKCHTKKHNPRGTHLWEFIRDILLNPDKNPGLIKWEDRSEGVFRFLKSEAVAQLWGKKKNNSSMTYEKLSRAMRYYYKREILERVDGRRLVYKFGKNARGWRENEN
Outline: as §1

SPI1 = SPI1 (Homo sapiens, UniProt P17947 1-270)
Outline: as §1

SPIB = SPIB (Homo sapiens, UniProt Q01892 1-262)
Chain of SPIB (Q01892 whole entry): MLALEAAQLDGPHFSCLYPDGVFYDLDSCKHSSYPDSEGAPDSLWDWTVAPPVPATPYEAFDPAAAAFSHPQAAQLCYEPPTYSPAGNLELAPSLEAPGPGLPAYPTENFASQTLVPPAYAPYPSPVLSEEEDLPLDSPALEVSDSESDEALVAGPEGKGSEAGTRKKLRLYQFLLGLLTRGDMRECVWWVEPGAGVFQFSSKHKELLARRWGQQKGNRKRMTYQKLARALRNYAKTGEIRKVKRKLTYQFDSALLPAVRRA
Outline: as §1

ETV5 = ETV5 (Homo sapiens, UniProt P41161 1-510)
Chain of ETV5 (P41161 whole entry): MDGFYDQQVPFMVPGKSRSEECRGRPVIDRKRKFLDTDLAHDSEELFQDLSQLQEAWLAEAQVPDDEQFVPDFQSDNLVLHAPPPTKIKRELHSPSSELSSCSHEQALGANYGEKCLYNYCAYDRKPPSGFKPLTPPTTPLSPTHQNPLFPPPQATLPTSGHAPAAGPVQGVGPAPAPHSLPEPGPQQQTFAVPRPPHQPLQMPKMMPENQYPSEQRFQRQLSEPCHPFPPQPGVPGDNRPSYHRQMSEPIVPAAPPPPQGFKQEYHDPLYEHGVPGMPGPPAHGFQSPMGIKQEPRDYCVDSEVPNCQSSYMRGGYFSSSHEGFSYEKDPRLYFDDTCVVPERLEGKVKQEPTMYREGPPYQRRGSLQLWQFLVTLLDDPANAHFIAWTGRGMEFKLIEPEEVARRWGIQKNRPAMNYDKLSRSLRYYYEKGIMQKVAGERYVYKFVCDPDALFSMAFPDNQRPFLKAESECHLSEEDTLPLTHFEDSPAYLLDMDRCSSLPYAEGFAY
Outline: as §1

SPIC = biological target: T4, SPIC (Homo sapiens, UniProt Q8N5J4 1-248)
T4 sequence: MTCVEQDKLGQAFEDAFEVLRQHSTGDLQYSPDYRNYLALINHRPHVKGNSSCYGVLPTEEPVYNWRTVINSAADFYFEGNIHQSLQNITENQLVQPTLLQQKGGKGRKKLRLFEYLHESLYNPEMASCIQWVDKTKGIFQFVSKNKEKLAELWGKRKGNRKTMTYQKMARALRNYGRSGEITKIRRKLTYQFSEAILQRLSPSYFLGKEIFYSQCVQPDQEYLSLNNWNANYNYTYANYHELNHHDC
Outline: as §1

ETV1 = ETV1 (Homo sapiens, UniProt P50549 1-477)
Chain of ETV1 (P50549 whole entry): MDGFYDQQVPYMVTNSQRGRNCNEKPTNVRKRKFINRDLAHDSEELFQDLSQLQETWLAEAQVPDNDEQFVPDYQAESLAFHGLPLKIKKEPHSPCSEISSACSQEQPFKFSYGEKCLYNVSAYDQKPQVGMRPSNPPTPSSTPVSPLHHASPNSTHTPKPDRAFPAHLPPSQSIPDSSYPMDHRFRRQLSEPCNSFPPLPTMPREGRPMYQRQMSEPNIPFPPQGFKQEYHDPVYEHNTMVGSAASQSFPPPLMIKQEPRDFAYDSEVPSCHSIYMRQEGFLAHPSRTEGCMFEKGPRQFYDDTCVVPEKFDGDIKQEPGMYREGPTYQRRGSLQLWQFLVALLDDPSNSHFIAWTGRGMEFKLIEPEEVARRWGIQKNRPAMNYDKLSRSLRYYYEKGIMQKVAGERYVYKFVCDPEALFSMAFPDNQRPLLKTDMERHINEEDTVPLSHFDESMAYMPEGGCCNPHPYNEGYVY
Outline: as §1

SPDEF = biological target: T5, SPDEF (Homo sapiens, UniProt O95238 1-335)
T5 sequence: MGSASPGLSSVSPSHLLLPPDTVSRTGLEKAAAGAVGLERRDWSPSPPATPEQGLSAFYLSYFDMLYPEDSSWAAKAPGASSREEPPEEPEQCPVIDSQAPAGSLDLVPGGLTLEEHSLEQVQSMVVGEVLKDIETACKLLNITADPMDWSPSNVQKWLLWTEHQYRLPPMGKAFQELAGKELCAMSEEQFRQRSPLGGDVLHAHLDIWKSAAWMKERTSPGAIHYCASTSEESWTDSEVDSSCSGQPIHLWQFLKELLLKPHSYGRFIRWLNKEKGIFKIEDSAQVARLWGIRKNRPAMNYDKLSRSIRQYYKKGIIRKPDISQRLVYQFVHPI
Outline: as §1

ETV6 = ETV6 (Homo sapiens, UniProt P41212 1-452)
Chain of ETV6 (P41212 whole entry): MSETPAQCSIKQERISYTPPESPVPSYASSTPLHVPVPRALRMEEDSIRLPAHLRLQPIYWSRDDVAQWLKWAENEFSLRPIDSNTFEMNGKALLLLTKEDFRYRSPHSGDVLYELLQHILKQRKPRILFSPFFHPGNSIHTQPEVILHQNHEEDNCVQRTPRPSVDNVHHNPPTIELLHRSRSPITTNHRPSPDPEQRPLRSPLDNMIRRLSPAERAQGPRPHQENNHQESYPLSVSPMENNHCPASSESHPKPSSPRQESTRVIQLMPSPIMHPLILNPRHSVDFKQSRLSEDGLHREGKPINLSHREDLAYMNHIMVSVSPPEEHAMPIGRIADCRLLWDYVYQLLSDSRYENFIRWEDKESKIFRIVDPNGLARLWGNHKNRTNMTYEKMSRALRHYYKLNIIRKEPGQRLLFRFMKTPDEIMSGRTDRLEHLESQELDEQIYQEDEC
Outline: as §1

Q: How did the binding signal (FLI1) turn out when ACGGTT was run?
A: 1.07 fold enrichment (6-mer frequency, TF over GST control)

Q: What about the binding signal (ELK1) of the same sequence?
A: 1.02 fold enrichment (6-mer frequency, TF over GST control)

Q: What about the binding signal (ELF1) of the same sequence?
A: 1.03 fold enrichment (6-mer frequency, TF over GST control)

Q: And the binding signal (EHF)?
A: 1.04 fold enrichment (6-mer frequency, TF over GST control)

Q: What about the binding signal (SPI1) of the same sequence?
A: 1.02 fold enrichment (6-mer frequency, TF over GST control)

Q: And the binding signal (SPIB)?
A: 1.02 fold enrichment (6-mer frequency, TF over GST control)

Q: And the binding signal (ETV5)?
A: 1 fold enrichment (6-mer frequency, TF over GST control)

Q: What about the binding signal (SPIC) of the same sequence?
A: 1.04 fold enrichment (6-mer frequency, TF over GST control)

Q: And the binding signal (ETV1)?
A: 1.08 fold enrichment (6-mer frequency, TF over GST control)

Q: And the binding signal (SPDEF)?
A: 1.04 fold enrichment (6-mer frequency, TF over GST control)

Q: What about the binding signal (ETV6) of the same sequence?
A: 1.01 fold enrichment (6-mer frequency, TF over GST control)
